D3 ag: activates the human D3 dopamine receptor. max activation, %. D3R DiscoveRx beta-arrestin cells, luminescence, 90 min. P35462. 410,000 tested, 0.58% active; in the data active means max activation above about 30%; further: 0% is about no effect
Target sequence (P35462 whole entry, looked up): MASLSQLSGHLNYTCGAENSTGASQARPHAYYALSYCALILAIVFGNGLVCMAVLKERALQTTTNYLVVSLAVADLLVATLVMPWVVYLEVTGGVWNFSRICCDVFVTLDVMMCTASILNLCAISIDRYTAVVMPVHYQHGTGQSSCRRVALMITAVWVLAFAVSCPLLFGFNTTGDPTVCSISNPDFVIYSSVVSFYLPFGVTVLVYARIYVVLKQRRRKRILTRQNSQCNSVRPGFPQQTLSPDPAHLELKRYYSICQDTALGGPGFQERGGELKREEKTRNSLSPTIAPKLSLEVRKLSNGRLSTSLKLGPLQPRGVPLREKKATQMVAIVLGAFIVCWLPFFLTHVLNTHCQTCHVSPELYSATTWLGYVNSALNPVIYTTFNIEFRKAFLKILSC
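Cells at 1500/well, incubated overnight, then treated with pinned compounds (dopamine as control) for 90 min at 37 degrees C. DiscoveRx reagent added for 30 - 60 minutes at room temperature; luminescence read.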
SW480 rerep: DNA re-replication induction in SW480 cells; SW480 DNA re-replication, Hoechst DNA content imaging, 48 h; Potency, µM (titrated, usually from 46.1 µM), without a hit: top-dose re-replication activation, actives largely listed as activators; 340,000 tested, 1.8% active; AID 624297; further: potency means the concentration at half of the fitted maximal effect; % of control where 0% means no effect; nearly all actives have a fitted effect of over 55% in size
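Image-based read-out: total Hoechst fluorescence of nuclei (405 nm excitation, 500-530 nm emission), with hits raising the fraction of high-intensity nuclei. SW480 colon cells incubated 48 hr with compounds at 37 C.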
KB-3-1 cytotox: KB-3-1 parental cell cytotoxicity. KB-3-1 viability, CellTiter-Glo ATP luminescence, 72 h. Potency, µM (doses to about 46.1 µM), usual class: cytotoxic. 400,000 tested, 1.4% active. AID 1347075; further: potency means the concentration at half of the fitted maximal effect; on the % scale 0 is the no-effect control and ±100 the full control effect; nearly all actives have a fitted effect of over 60% in size
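Cells are dispensed, compounds pinned in, plates held at 37 °C for 72 h, then CellTiter-Glo is added and luminescence read after 10 minutes. Cell line: parental KB-3-1 in phenol-red-free DMEM, 10% FBS.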
DRD3 antagonist: blocks the human D3 dopamine receptor | max response, negative = inhibition, % | P35462 | D3R cells, DiscoveRx beta-arrestin luminescence, antagonist mode; active compounds read low | AID 652054 | 360,000 tested, 2.5% active; in the data active means max response below about -50%; inconclusive means no clear call, values can overlap the other calls; further: on the % scale 0 is the no-effect control and ±100 the full control effect
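Cells expressing the human receptor were seeded at 1500 cells/well, incubated overnight at 37 degrees C in 5% CO2, then exposed to library compounds with dopamine controls for 90 minutes at 37 degrees C before luminescent detection.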
MCF10A rereplic: DNA re-replication induction in MCF 10a cells | MCF 10A DNA re-replication, Hoechst nuclear intensity, 48 h | Potency, µM (doses to about 46.1 µM), inactives show top-dose activity, positive = re-replication, usual class: activators | 350,000 tested, 2.9% active | AID 624296; further: potency means the concentration at half of the fitted maximal effect; % of control where 0% means no effect; nearly all actives have a fitted effect of over 50% in size
KB-V1 MDR tox: kills drug-selected multidrug resistant KB-V1 cells; 400,000 tested, 3.4% active; KB-V1 MDR cells viability, CellTiter-Glo, 72 h; Potency, µM (titrated, usually from 46.1 µM), hits mostly cytotoxic; further: potency means the concentration at half of the fitted maximal effect; on the % scale 0 is the no-effect control and ±100 the full control effect; nearly all actives have a fitted effect of over 60% in size
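Readout: CellTiter-Glo luminescence, 10 min after addition. Cells: KB-V1 MDR subline, 72 h at 37 degrees C with compound. Analysis: corrected, normalized data fitted to concentration-effect curves.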
Numbers without * were called inactive; i = inactive; ? = inconclusive; · = no result given; [ ] = remark or other dose. This is a sample that favours compounds with a hit; in the whole collection about 8.9% have one here. Unless noted, the call rests on the fitted dose curve; in most records, active means well fitted curve in the direction sought with a large enough effect; inconclusive means small, poorly fitted or top-dose-only effect, or another doubt; inactive means no such curve, though single readings can be large; an effect the other way counts as inactive or inconclusive.

SMILES | D3 ag | SW480 rerep | KB-3-1 cytotox | DRD3 antagonist | MCF10A rereplic | KB-V1 MDR tox
Cc1oc(-c2ccc(Cl)cc2)cc1C(=O)O | 11 | 1% | i | -2 | 2% | i
CCCCN1C(=O)/C(=C/C=C2\Oc3ccccc3N2CC)SC1=S | -3 | -4% | i | 9 | 2% | i
Cc1ccccc1NC(=O)C1Cc2ccccc2C(=O)O1 (configuration not stated) | 2 | -1% | i | 0 | 2% | i
COc1ccc(/C=C/C(=O)OCC(=O)NCc2ccccc2)cc1OC | -11 | 16% | ? | -5 | 23µM* | i
Cc1nc(SCC(=O)Nc2nc3ccccc3s2)c(C#N)c(C)c1C | 21 | 5.8µM* | ? | -2 | 6.5µM* | i
Cc1ccc(S(=O)(=O)c2c(N)n(Cc3ccco3)c3nc4ccccc4nc23)cc1 | 0 | ? | ? | ? | ? | i
Cc1cccc2cc(CN(Cc3ccco3)C(=O)NC3CCCCC3)c(=O)[nH]c12 | -6 | 15% | i | 17 | 10% | 3.7µM*
Clc1ccc(-c2nnc3c4ccccc4nc(N4CCOCC4)n23)cc1Cl | -4 | -13% | i | 12 | ? | 2.6µM*
O=C(Nc1cccc(F)c1)c1ccc(S(=O)(=O)NCC2CCCO2)cc1 (configuration not stated) | -30 | 20% | i | -11 | 5% | 16µM*
O=S(=O)(c1ccccc1)N1CCC(c2ccncc2)CC1 | 9 | · | i | · | · | ?
Cc1ccc(S(=O)(=O)Nc2ccc3c(c2)CCCN3C(=O)c2cccs2)cc1 | 8 | · | i | · | · | i
O=C1CNC(=O)N1Cc1ccc(Br)cc1 | -5 | -8% | i | 7 | -3% | i
CCCCCCCC(=O)Nc1cc(C(=O)NCCC)ccc1N1CCC2(CC1)CC(c1ccccc1)=NO2 | 48* | -5% | i | -119* | 1% | i
CCOC(=O)c1cc(C#N)c(N2CCOCC2)nc1-c1ccccc1 | 2 | ? | i | -13 | 23%[9.22 µM] | i
CC(C)(C)NC(=O)C(c1ccccn1)N(C(=O)c1csnn1)C1CCCCC1 (configuration not stated) | 8 | -11% | i | 2 | -8% | i
Brc1ccc(-c2nnc3sc(CN4CCc5ccccc5C4)cn23)cc1 | -1 | ? | i | 1 | 7% | i
CCOC(=O)c1ccc(N(CCC2CO2)S(=O)(=O)c2ccc(C)cc2)cc1 (configuration not stated) | -4 | 0% | i | 2 | -1% | 21µM*
Cn1nnnc1SCCNCc1ccc(OCc2ccc(Cl)cc2)cc1 | -16 | · | i | · | · | ?
COc1ccc(CCNCc2ccc3c(c2)n(C)c(=O)n3C)cc1OC | -16 | · | i | · | · | i
Cc1n[nH]c(C)c1N1C(=O)c2cccc3c(N4CCCCCC4)ccc(c23)C1=O | 6 | 16% | i | 41 | ? | 21µM*
COCCNC(=O)c1cc(-c2ccc(-c3ccccc3)cc2)nc2ccccc12 | 22 | ? | 21µM* | 38 | ? | i
Cc1cc(/C=C/c2ccc3cc(N(C)C)ccc3[n+]2C)c(C)n1-c1ccccc1 | -14 | · | · | · | · | ·
O=c1cc(-c2ccccc2)oc2ccc(Cl)cc12 | -2 | 0% | i | 4 | -1% | 21µM*
COc1ccc(C(CC(=O)O)NC(=O)c2ccccc2)cc1OC (configuration not stated) | -12 | -5% | i | -60* | 3% | i
COc1cc(/C=C2\SC(=S)N(CCC(=O)Nc3cccc(O)c3)C2=O)cc(OC)c1OC | 0 | -3% | i | 5 | ? | i
SMILES | D3 ag | SW480 rerep | KB-3-1 cytotox | DRD3 antagonist | MCF10A rereplic | KB-V1 MDR tox
CN(C)CCNC(=O)COc1ccc(C23CC4CC(CC(C4)C2)C3)cc1 | -14 | ? | ? | 0 | 16µM* | i
O=C(C1CC(c2ccc(F)cc2)=NO1)N1CCCCC1 (configuration not stated) | 6 | -25% | i | -1 | 5% | i
O=C(O)COc1ccc2occ(C(=O)c3ccccc3)c2c1 | -2 | -8% | i | ? | -3% | i
Cc1[nH]c2ccccc2c1C(=O)C(C)OC(=O)c1ccc([N+](=O)[O-])o1 (configuration not stated) | -9 | ? | ? | ? | 23µM* | ?
COCCCNC(=O)c1c(N)n(-c2ccccc2)c2nc3ccccc3nc12 | 26 | 21µM* | i | 15 | 23µM* | ?
OC(COc1ccc(Cl)cc1)CN1CCC(Cc2ccccc2)CC1 (configuration not stated) | -11 | 43% | i | -76* | 4% | i
CCOc1ccccc1NC(=O)CN1C(=O)CC(c2ccco2)Sc2ccccc21 (configuration not stated) | 3 | · | ? | · | · | 13µM*
COc1cc(/C=N\NC(=O)c2ccc(Cl)cc2)ccc1Oc1ccc([N+](=O)[O-])cn1 | 2 | -8% | i | 6 | -4% | i
S=c1nc(-c2cccc(Cl)c2)[nH][nH]1 | 6 | -27% | i | -55* | 2% | i
Cc1ccc(Cc2c(C)nc3nc(SCC(=O)NCc4ccco4)nn3c2C)cc1 | -3 | ? | 4.6µM* | -16 | 6.5µM* | 8.2µM*
Cc1onc(-c2c(F)cccc2Cl)c1C(=O)NC1=NCCS1 | 19 | 0% | i | 31 | 2% | i
COc1cc(OC)cc(-n2nnnc2SCC(=O)N2CCCC2)c1 | 6 | -2% | i | 7 | 14% | i
COc1cc(C(=O)Nc2ccc(-c3nc4ccccc4o3)c(O)c2)cc(OC)c1OC | -1 | · | i | · | · | i
Cn1c2c(c(=O)n(C)c1=O)C(c1ccccc1C(F)(F)F)CC(=O)N2 (configuration not stated) | 3 | · | i | · | · | i
Cc1ccn2cc(-c3ccc(NS(=O)(=O)c4ccccc4)cc3)nc2c1 | 0 | -44% | i | 8 | ? | 16µM*
COc1ccc(CNCC2COc3ccccc3O2)cc1 (configuration not stated) | 4 | -10% | i | -100* | -12% | i
CC(C)c1ccc(CN2CCC(C(=O)NCc3cccnc3)CC2)cc1 | -5 | 0% | i | -83* | 4% | i
C=C(C)CN=C1SC(C(=O)Nc2sc3c(c2C(=O)OC)CCC3)C(N)=C1C(N)=O (configuration not stated) | 0 | ? | ? | 6 | 4.1µM* | 9.2µM*
c1ccc(N2CCN(Cc3nnc(-c4ccc5c(c4)OCO5)o3)CC2)cc1 | 37* | · | i | · | · | i
c1c(C2CCCCC2)n[nH]c1CN1CCCCC1 | -8 | 0% | i | -73* | 8% | i

Screening results deposited in PubChem by National Center for Advancing Translational Sciences (NCATS).
